# Results reported in the OligoGym collection.
# Target: SMC5
# Assay: pooled miR-30 sensor sort-seq; sequence = guide strand
# Conditions: shRNA
# Further: reference of the scale not given here.
row,Sequence,sensor-assay potency score (higher = more potent)
1,TTATCTTTCATATTGATCGTGA,0.464
2,TATAAATCTGTTTTAATCGGGT,-0.0428
3,TTCTGCAATAATCTCTGTCTAT,-1.01

# Target: SMCP
# Assay: as above
# Conditions: shRNA
row,Sequence,sensor-assay potency score (higher = more potent)
1,TCTAAACACAGGTCTAGCCTGA,0.141
2,TGACTGGCAGCACTGGTTCTGC,-1.04
3,TTTGGTGGGCAGCATTGACTGC,-0.712
4,TTTTGACTGGCAGCACTGGTTC,-0.818
5,TAAGGGGTGAGACTTCAGGCTT,-0.603
6,TTTGCGGTGAGTTGGGCTCAGA,-1.18
7,TTTGCTGGGCAGCATTTACTGT,-0.976
8,TTGTCCTGAGTTTGCGGTGAGT,-1.27
9,TTGTGTTTTGGTGGGCAGCATT,-1.54
10,TTGGTGGGCAGCATTGACTGCC,-0.359
11,TTGATTGCCTTTTGACTGGCAG,0.000564
12,TTGGTCTCCAAACCACAGCACC,-1.3

# Target: SMCR7L
# Assay: as above
# Conditions: shRNA
row,Sequence,sensor-assay potency score (higher = more potent)
1,TTGCTCTAAGGCCACATCCTAG,-1.5
2,TTGCATTCAGCTTATCCTGTGT,0.0334
3,TGACTTCTTCAAGTCTACCTGG,-0.253
4,AAACATGCTATCACAGCTCTTC,0.268
5,TTGTCTGTCTGACCCCTGCAGC,-0.951
6,TTAAACATTCCTCCCCACCTTC,-0.361
7,TAGCCAAGTGTATCTAACGGAG,-1.24
8,TATGTCCACAGCAGCTTGCTTG,-1.35
9,TAAGTAGCTGATAAGTCCCCTC,-0.665
10,TTCTCCTGCAGGGACATGCGGA,-1.36
11,TACATTGCAATAAATACTGCAA,0.27
12,TTCTACTCCAGGAACCGTGGTC,0.223

# Target: SMYD2
# Assay: as above
# Conditions: shRNA
row,Sequence,sensor-assay potency score (higher = more potent)
1,TTGACCGTGAGCACGTAGGCAT,-0.166
2,TTAACCGGTCATTTCTATCTTC,0.511
3,TAGTCTTACAGTCTCCGAGGGA,-0.703
4,TTTTCTGTCCATATTGCAGGGC,-0.2
5,TTATCCTTGTCCTTGGTGGTAC,-0.716
6,TTTGCCGTGAGCTACTTCCATG,-1.61
7,TTAAGGTTTCTGAACTAAGTGT,-0.419
8,TACAGCTCTGACTTCTGCCAGG,-0.948
9,TACAGGAGATCAATATAGCTGG,-0.203
10,TAGGTCACAATGACATTGGGGC,0.446
11,TTACTGTCCTCAAACACAGAGC,-0.927
12,TAACATATGAAACCATGCCATT,-1.62
